# “And” between values parts separate entries of the source, which are not always exact repeats. Equal entries are not always repeated. Hit rate of the full screen: of about 5,500 compounds, about 2,000 (36%) were called active. Inconclusive results (about 18%) are left out. Cut-off read from the data, not from the text of the source: active = normalized growth mostly below about 0.91 (no sharp cut-off); inconclusive = no clear call, values can overlap the other calls; inactive = mostly above about 0.92. Some of the results follow.
# Experiment: chemical genetic growth profiling, strain panel (AID 1159580);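 note: tested at 20 µM; growth read once vehicle control cultures reached saturation at 30 °C; 1 = growth at the plate median or of vehicle wells; lower values mean less growth of the strain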
# Conditions: S. cerevisiae deletion strains, growth OD
smiles,measurement,setting,value
CC/C(=C(\c1ccccc1)c1ccc(OCCN(C)C)cc1)c1ccccc1,normalized growth,"locus YAL013W, strain DEP1, stronger effect = lower value",0.0667 (active)
same,normalized growth,"locus YAL021C, strain ccr4, stronger effect = lower value",0.0669 (active)
same,normalized growth,"locus YAL026C, strain drs2, stronger effect = lower value",0.0635 (active)
same,normalized growth,"locus YAL030W, strain snc1, stronger effect = lower value",0.0686 (active)
same,normalized growth,"locus YAL040C, strain CLN3, stronger effect = lower value",1.04 (inactive)
same,normalized growth,"locus YBL061C, strain skt5, stronger effect = lower value",0.072 (active)
same,normalized growth,"locus YBR009C, strain hhf1, stronger effect = lower value",0.0625 (active)
same,normalized growth,"locus YBR021W, strain FUR4, stronger effect = lower value",0.0845 (active)
same,normalized growth,"locus YBR023C, strain chs3, stronger effect = lower value",0.0749 (active)
same,normalized growth,"locus YBR171W, strain sec66, stronger effect = lower value",0.383 (active)
same,normalized growth,"locus YBR229C, strain ROT2, stronger effect = lower value",0.0463 (active)
same,normalized growth,"locus YBR231C, strain swc5, stronger effect = lower value",0.0729 (active)
same,normalized growth,"locus YBR279W, strain paf1, stronger effect = lower value",0.122 (active)
same,normalized growth,"locus YCL011C, strain gbp2, stronger effect = lower value",0.0716 (active)
same,normalized growth,"locus YCL016C, strain dcc1, stronger effect = lower value",0.122 (active)
same,normalized growth,"locus YCL029C, strain bik1, stronger effect = lower value",0.0615 (active)
same,normalized growth,"locus YCL061C, strain MRC1 (second series), stronger effect = lower value",0.311 (active)
same,normalized growth,"locus YCL069W, strain vba3, stronger effect = lower value",0.0995 (active)
same,normalized growth,"locus YCR088W, strain abp1, stronger effect = lower value",0.0758 (active)
same,normalized growth,"locus YDL005C, strain med2, stronger effect = lower value",0.382 (active)
same,normalized growth,"locus YDL035C, strain GPR1, stronger effect = lower value",0.0496 (active)
same,normalized growth,"locus YDL040C, strain nat1, stronger effect = lower value",0.312 (active)
same,normalized growth,"locus YDL074C, strain BRE1, stronger effect = lower value",0.0746 (active)
same,normalized growth,"locus YDL101C, strain DUN1, stronger effect = lower value",0.0532 (active)
same,normalized growth,"locus YDL134C, strain PPH21, stronger effect = lower value",0.0467 (active)
same,normalized growth,"locus YDL185W, strain tfp1, stronger effect = lower value",0.606 (active)
same,normalized growth,"locus YDL192W, strain arf1, stronger effect = lower value",0.062 (active)
same,normalized growth,"locus YDR001C, strain nth1, stronger effect = lower value",0.0956 (active)
same,normalized growth,"locus YDR069C, strain doa4, stronger effect = lower value",0.068 (active)
same,normalized growth,"locus YDR101C, strain arx1, stronger effect = lower value",0.0613 (active)
same,normalized growth,"locus YDR137W, strain rgp1, stronger effect = lower value",0.461 (active)
same,normalized growth,"locus YDR150W, strain NUM1, stronger effect = lower value",0.0558 (active) and 0.416 (active)
same,normalized growth,"locus YDR159W, strain sac3, stronger effect = lower value",0.0992 (active)
same,normalized growth,"locus YDR162C, strain NBP2, stronger effect = lower value",0.046 (active)
same,normalized growth,"locus YDR195W, strain ref2",0.166 (active)
same,normalized growth,"locus YDR297W, strain sur2, stronger effect = lower value",0.0894 (active)
same,normalized growth,"locus YDR318W, strain mcm21, stronger effect = lower value",0.0655 (active)
same,normalized growth,"locus YDR334W, strain swr1, stronger effect = lower value",0.0759 (active)
same,normalized growth,"locus YDR335W, strain msn5, stronger effect = lower value",0.103 (active)
same,normalized growth,"locus YDR363W, strain ESC2, stronger effect = lower value",0.174 (active)
same,normalized growth,"locus YDR388W, stronger effect = lower value",0.0557 (active)
same,normalized growth,"locus YDR392W, strain spt3, stronger effect = lower value",0.0847 (active)
same,normalized growth,"locus YDR502C, strain sam2, stronger effect = lower value",0.0692 (active)
same,normalized growth,"locus YEL003W, strain gim4, stronger effect = lower value",0.127 (active)
same,normalized growth,"locus YEL037C, strain rad23, stronger effect = lower value",0.093 (active)
same,normalized growth,"locus YEL061C, strain CIN8 (second series), stronger effect = lower value",0.243 (active)
same,normalized growth,"locus YEL061C, strain CIN8, stronger effect = lower value",0.0479 (active)
same,normalized growth,"locus YER002W, strain NOP16, stronger effect = lower value",1.02 (inactive)
same,normalized growth,"locus YER015W, strain faa2, stronger effect = lower value",0.117 (active)
same,normalized growth,"locus YER016W, strain bim1, stronger effect = lower value",0.164 (active)
same,normalized growth,"locus YER110C, stronger effect = lower value",0.072 (active)
same,normalized growth,"locus YER111C, strain swi4, stronger effect = lower value",0.372 (active)
same,normalized growth,"locus YER155C, strain BEM2 (second series), stronger effect = lower value",0.668 (active)
same,normalized growth,"locus YER155C, strain BEM2, stronger effect = lower value",0.0653 (active)
same,normalized growth,"locus YER167W, strain BCK2, stronger effect = lower value",0.05 (active)
same,normalized growth,"locus YFR010W, strain ubp6, stronger effect = lower value",0.0799 (active)
same,normalized growth,"locus YGL078C, strain dbp3, stronger effect = lower value",0.901 (active)
same,normalized growth,"locus YGL086W, strain mad1, stronger effect = lower value",0.0577 (active)
same,normalized growth,"locus YGL167C, strain pmr1, stronger effect = lower value",0.196 (active)
same,normalized growth,"locus YGL173C, strain kem1, stronger effect = lower value",0.168 (active)
same,normalized growth,"locus YGL227W, strain vid30, stronger effect = lower value",0.143 (active)
same,normalized growth,"locus YGL240W, strain doc1, stronger effect = lower value",0.436 (active)
same,normalized growth,"locus YGL248W, strain PDE1, stronger effect = lower value",0.0453 (active)
same,normalized growth,"locus YGL253W, strain hxk2, stronger effect = lower value",0.0687 (active)
same,normalized growth,"locus YGR078C, strain PAC10, stronger effect = lower value",0.0556 (active) and 0.48 (active)
same,normalized growth,"locus YGR135W, strain pre9, stronger effect = lower value",0.0678 (active)
same,normalized growth,"locus YGR229C, strain SMI1, stronger effect = lower value",0.061 (active) and 0.0615 (active)
same,normalized growth,"locus YGR252W, strain gcn5, stronger effect = lower value",0.155 (active)
same,normalized growth,"locus YHR013C, strain ard1, stronger effect = lower value",0.174 (active)
same,normalized growth,"locus YHR027C, strain rpn1, stronger effect = lower value",0.102 (active)
same,normalized growth,"locus YHR030C, strain SLT2, stronger effect = lower value",0.0499 (active) and 0.883 (inactive)
same,normalized growth,"locus YHR079C, strain IRE1 (second series), stronger effect = lower value",0.0574 (active)
same,normalized growth,"locus YHR079C, strain IRE1, stronger effect = lower value",0.883 (inactive)
same,normalized growth,"locus YHR094C, strain hxt1, stronger effect = lower value",0.059 (active)
same,normalized growth,"locus YHR129C, strain ARP1, stronger effect = lower value",0.0531 (active)
same,normalized growth,"locus YHR142W, strain chs7, stronger effect = lower value",0.0883 (active)
same,normalized growth,"locus YHR200W, strain rpn10, stronger effect = lower value",0.0609 (active)
same,normalized growth,"locus YIL066C, strain RNR3, stronger effect = lower value",0.0471 (active)
same,normalized growth,"locus YIL073C, strain SPO22, stronger effect = lower value",0.158 (active)
same,normalized growth,"locus YIL125W, strain kgd1, stronger effect = lower value",0.91 (active)
same,normalized growth,"locus YIR030C, strain dcg1, stronger effect = lower value",0.0575 (active)
same,normalized growth,"locus YJL092W, strain hpr5, stronger effect = lower value",0.0913 (active)
same,normalized growth,"locus YJL095W, strain BCK1 (second series), stronger effect = lower value",0.0594 (active)
same,normalized growth,"locus YJL095W, strain BCK1, stronger effect = lower value",0.0507 (active) and 0.883 (inactive)
same,normalized growth,"locus YJL115W, strain asf1, stronger effect = lower value",0.155 (active)
same,normalized growth,"locus YJL129C, strain trk1, stronger effect = lower value",0.159 (active)
same,normalized growth,"locus YJL134W, strain LCB3, stronger effect = lower value",0.0479 (active)
same,normalized growth,"locus YJL154C, strain vps35, stronger effect = lower value",0.078 (active)
same,normalized growth,"locus YJL164C, strain tpk1, stronger effect = lower value",0.0754 (active)
same,normalized growth,"locus YJL166W, strain qcr8, stronger effect = lower value",0.0964 (active)
same,normalized growth,"locus YJL168C, strain set2, stronger effect = lower value",0.057 (active)
same,normalized growth,"locus YJL187C, strain SWE1 (second series), stronger effect = lower value",0.046 (active)
same,normalized growth,"locus YJR043C, strain POL32, stronger effect = lower value",0.0587 (active)
same,normalized growth,"locus YJR066W, strain TOR1, stronger effect = lower value",0.888 (inactive)
same,normalized growth,"locus YJR075W, strain HOC1, stronger effect = lower value",0.0611 (active) and 0.54 (active)

# Reference: PubChem BioAssay AID1159580 (chemical genetic matrix, 2015)
